Test [1] has as its target Dual specificity protein kinase CLK3 (Homo sapiens) (UniProt P49761). To be noted: at 1 µM.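 Also: each value is the mean inhibition of CLK3.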
Test [2] deals with Dual specificity tyrosine-phosphorylation-regulated kinase 1A (Homo sapiens) (UniProt Q13627). To be noted: at 0.1 µM.
Test [3] has the same target. The conditions noted are these: at 1 µM.
For test [4], the target named is Dual specificity tyrosine-phosphorylation-regulated kinase 1B (Homo sapiens) (UniProt Q9Y463). To be noted: at 0.1 µM.
Dual specificity tyrosine-phosphorylation-regulated kinase 1B (Homo sapiens), sequence (Q9Y463 whole entry, looked up): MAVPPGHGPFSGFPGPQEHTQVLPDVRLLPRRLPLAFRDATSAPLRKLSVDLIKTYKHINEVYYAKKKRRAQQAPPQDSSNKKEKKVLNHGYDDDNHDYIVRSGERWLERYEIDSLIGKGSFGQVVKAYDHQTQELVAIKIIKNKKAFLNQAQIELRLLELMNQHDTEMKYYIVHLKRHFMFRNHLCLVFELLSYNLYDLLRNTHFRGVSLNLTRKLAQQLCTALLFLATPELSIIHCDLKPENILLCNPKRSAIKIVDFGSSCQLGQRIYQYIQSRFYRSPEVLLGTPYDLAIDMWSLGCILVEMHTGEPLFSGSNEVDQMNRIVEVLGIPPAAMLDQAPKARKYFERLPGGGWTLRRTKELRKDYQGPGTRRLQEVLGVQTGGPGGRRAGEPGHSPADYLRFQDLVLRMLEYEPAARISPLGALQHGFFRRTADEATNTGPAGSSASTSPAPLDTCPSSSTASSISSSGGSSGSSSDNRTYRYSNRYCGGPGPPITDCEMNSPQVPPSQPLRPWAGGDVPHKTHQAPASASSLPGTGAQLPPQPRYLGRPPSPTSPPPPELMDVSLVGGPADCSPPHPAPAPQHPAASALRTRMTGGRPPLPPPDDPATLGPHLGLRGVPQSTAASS
For test [5] the target is unchanged. The conditions noted are these: at 1 µM.
Test [6] concerns the target T1, Dual specificity tyrosine-phosphorylation-regulated kinase 2 (Homo sapiens) (UniProt Q92630).
T1 sequence (whole entry): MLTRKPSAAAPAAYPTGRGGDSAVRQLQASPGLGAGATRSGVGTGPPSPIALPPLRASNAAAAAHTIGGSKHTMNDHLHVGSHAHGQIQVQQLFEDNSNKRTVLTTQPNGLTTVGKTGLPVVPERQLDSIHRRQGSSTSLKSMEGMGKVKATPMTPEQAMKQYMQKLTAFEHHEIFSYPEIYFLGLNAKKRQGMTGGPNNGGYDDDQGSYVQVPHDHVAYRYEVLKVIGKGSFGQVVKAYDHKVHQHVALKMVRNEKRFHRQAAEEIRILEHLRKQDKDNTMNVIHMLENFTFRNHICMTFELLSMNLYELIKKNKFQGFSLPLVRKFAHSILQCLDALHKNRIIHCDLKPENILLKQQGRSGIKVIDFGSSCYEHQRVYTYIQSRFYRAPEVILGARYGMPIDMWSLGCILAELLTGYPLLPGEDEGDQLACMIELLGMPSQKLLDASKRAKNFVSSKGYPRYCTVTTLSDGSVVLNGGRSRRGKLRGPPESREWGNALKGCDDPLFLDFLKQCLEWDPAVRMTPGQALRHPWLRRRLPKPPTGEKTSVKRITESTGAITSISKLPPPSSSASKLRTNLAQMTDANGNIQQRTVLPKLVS
The conditions noted are these: at 0.1 µM.

Test [7] has as its target T1, Dual specificity tyrosine-phosphorylation-regulated kinase 2 (Homo sapiens). To be noted: at 1 µM.
Test [8] concerns the target Glycogen synthase kinase-3 alpha (Homo sapiens) (UniProt P49840). To be noted: at 0.1 µM.
The target is the same in test [9]. The conditions noted are these: at 1 µM.
In test [10] the target is Glycogen synthase kinase-3 beta (Homo sapiens) (UniProt P49841). To be noted: at 0.1 µM.
Glycogen synthase kinase-3 beta (Homo sapiens), sequence (P49841 whole entry, looked up): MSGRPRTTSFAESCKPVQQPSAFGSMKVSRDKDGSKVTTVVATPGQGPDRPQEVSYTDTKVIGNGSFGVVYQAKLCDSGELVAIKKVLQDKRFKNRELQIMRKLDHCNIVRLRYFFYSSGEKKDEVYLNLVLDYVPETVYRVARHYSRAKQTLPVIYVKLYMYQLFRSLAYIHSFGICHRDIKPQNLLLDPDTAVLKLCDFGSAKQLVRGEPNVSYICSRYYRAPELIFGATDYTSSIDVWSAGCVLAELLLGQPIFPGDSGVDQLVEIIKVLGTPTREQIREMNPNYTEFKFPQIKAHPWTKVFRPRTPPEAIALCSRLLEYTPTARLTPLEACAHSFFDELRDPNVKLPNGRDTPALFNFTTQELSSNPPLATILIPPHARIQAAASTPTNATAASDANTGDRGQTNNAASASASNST
For test [11] the target is unchanged. To be noted: at 1 µM.
In test [12] the target is Homeodomain-interacting protein kinase 1 (Homo sapiens) (UniProt Q86Z02). The conditions noted are these: at 0.1 µM.
Homeodomain-interacting protein kinase 1 (Homo sapiens), sequence (Q86Z02 whole entry, looked up): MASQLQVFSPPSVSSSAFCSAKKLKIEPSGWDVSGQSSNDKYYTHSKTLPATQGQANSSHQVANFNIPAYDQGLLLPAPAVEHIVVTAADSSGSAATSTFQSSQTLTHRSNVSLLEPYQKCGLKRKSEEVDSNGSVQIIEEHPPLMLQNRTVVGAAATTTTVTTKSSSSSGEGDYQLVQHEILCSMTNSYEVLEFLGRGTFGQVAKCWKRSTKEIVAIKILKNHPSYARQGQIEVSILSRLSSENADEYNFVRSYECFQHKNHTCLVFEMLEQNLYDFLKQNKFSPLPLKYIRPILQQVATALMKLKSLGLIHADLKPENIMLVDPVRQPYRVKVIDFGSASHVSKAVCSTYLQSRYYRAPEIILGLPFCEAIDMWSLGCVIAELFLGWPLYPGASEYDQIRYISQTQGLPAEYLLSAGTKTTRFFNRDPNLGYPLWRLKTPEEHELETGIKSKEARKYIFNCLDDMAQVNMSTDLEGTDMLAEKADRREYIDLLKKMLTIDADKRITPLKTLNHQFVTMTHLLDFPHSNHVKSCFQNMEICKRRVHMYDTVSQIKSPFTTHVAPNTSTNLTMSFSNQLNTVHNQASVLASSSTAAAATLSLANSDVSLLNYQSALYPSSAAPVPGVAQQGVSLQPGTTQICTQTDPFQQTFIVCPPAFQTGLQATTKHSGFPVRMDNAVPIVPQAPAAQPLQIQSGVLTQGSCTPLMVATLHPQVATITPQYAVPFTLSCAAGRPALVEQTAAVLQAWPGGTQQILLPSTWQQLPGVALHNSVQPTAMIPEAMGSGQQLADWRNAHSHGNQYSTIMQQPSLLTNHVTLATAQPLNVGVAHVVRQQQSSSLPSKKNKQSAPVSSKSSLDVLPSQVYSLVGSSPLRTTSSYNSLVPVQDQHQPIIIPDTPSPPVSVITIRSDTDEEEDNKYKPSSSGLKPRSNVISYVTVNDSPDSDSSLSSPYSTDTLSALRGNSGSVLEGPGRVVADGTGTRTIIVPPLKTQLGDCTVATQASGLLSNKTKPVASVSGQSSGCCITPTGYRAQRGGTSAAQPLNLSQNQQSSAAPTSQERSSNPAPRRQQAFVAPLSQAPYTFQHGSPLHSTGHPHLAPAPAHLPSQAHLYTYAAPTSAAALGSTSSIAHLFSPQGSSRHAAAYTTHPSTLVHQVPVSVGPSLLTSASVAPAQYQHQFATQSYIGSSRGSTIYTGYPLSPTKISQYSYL
Test [13] has the same target. The conditions noted are these: at 1 µM.
Test [14] concerns the target T2, Homeodomain-interacting protein kinase 4 (Homo sapiens) (UniProt Q8NE63).
T2 sequence (whole entry): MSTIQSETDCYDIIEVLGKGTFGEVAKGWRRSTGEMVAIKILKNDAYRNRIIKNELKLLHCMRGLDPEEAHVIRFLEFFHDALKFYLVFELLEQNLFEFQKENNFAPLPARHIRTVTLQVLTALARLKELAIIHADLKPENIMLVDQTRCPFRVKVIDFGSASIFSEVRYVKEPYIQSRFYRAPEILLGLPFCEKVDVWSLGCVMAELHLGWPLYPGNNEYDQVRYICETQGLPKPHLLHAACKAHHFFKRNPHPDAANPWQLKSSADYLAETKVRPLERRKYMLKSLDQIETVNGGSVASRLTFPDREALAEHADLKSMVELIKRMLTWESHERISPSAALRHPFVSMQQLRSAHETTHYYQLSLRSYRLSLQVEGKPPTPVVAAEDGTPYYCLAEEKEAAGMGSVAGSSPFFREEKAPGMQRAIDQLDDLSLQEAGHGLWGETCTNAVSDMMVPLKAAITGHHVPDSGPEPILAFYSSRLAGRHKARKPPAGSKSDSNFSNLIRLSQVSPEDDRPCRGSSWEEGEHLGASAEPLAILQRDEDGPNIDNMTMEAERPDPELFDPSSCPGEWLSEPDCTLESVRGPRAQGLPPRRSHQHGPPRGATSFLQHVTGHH
To be noted: at 0.1 µM.

Test [15] has as its target T2, Homeodomain-interacting protein kinase 4 (Homo sapiens). To be noted: at 1 µM.
Test [16] deals with Mitogen-activated protein kinase 9 (Homo sapiens) (UniProt P45984). The conditions noted are these: at 0.1 µM.
Mitogen-activated protein kinase 9 (Homo sapiens), sequence (P45984 whole entry, looked up): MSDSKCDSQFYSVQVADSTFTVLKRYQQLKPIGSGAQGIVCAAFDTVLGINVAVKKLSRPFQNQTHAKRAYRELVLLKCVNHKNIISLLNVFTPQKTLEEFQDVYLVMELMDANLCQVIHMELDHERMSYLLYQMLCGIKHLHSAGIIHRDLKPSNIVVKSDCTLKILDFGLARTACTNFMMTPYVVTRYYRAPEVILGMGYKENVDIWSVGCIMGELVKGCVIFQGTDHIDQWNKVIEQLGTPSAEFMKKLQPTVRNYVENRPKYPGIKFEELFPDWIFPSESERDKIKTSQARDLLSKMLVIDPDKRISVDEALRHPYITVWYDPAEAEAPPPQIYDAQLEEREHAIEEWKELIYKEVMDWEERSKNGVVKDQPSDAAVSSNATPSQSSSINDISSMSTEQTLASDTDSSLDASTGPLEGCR
For test [17] the target is unchanged. To be noted: at 1 µM.
In test [18] the target is Mitogen-activated protein kinase 1 (Homo sapiens) (UniProt P28482). To be noted: at 0.1 µM.
Mitogen-activated protein kinase 1 (Homo sapiens), sequence (P28482 whole entry): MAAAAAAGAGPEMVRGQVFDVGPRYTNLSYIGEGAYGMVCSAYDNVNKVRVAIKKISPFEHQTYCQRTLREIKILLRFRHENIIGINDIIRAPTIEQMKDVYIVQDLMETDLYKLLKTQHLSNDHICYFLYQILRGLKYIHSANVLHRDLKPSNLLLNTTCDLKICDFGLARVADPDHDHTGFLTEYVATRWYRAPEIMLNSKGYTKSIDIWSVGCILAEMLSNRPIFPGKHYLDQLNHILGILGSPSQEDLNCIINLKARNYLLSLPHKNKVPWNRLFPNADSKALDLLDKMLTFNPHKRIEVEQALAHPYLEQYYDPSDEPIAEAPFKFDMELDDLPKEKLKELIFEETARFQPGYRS
The target is the same in test [19]. The conditions noted are these: at 1 µM.
Test [20] has as its target Mitogen-activated protein kinase 3 (Homo sapiens) (UniProt P27361). The conditions noted are these: at 0.1 µM.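 Also: each value is a mean inhibition figure.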

SMILES strings stand for the structures. “And” between values parts separate entries of the source, which are not always exact repeats. Equal values may be shown once.

This passage reports inhibition results from ChEMBL document CHEMBL1961873, “Compounds: GSK PKIS; Assays: Nanosyn kinase panel” (2012).

In general, inhibition refers to the drop in the measured response relative to a control, in per cent.

Dual specificity protein kinase CLK3 (Homo sapiens), sequence (P49761 whole entry, looked up): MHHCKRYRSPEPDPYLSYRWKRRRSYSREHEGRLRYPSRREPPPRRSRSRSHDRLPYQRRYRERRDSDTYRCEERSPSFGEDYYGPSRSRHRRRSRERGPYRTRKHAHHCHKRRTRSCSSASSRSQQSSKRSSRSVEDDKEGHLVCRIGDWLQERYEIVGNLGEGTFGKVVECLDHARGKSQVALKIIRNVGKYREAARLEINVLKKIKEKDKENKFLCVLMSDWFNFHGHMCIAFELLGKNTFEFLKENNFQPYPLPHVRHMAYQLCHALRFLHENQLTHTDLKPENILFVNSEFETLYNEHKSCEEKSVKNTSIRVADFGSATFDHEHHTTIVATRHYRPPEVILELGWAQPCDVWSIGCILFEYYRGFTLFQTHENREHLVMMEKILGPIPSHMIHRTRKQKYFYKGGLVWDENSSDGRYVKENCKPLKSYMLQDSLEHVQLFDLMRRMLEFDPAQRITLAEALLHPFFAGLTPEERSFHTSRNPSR
Glycogen synthase kinase-3 alpha (Homo sapiens), sequence (P49840 2-483 limits assumed): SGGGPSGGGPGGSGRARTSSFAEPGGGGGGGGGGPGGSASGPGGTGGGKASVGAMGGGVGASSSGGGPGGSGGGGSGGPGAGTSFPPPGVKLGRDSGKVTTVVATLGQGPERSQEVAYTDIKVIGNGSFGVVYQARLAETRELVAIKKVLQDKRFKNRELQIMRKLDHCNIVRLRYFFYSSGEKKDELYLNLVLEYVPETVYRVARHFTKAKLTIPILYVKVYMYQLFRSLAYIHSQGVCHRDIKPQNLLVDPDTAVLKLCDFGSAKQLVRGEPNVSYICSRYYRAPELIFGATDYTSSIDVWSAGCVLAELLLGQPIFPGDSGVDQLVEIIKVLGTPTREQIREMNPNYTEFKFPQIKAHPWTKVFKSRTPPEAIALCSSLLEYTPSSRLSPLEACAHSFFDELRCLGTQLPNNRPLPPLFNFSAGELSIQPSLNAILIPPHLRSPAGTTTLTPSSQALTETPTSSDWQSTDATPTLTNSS
Mitogen-activated protein kinase 3 (Homo sapiens), sequence (P27361 whole entry): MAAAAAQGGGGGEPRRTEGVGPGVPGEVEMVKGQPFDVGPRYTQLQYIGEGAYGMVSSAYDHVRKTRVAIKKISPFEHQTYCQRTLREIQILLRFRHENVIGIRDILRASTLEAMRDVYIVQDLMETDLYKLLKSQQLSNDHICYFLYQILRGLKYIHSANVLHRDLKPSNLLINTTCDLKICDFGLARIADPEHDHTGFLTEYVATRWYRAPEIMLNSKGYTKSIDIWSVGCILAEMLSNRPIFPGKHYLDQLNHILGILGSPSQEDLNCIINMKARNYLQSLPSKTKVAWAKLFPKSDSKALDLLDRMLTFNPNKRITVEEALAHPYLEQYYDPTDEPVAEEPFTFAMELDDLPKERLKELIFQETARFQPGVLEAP

On to `COc1ccc2ncn(-c3cc(O[C@H](C)c4ccccc4C(F)(F)F)c(C(N)=O)s3)c2c1`, for which the inhibition is 0.85% in test [1]; 0.11% in test [2]; 2.44% in test [3]; 0.37% in [4]; 1.63% in [5]; -0.29% in test [6]. Further, the inhibition is 1.33% in test [7]; -0.19% in test [8]; 4.58% in test [9]; -0.14% in test [10]; 4.75% in test [11]; -2.12% in test [12]. For the same compound, the inhibition in test [13] is 2.1%; in test [14], -0.89%; in test [15], 3.28%; in [16], 0.32%; in test [17], -1.29%; in test [18], -1.88%. Moreover, the inhibition was -0.49% in [19] and -0.86% in test [20].

Turning to `CN1CCN(Cc2ccc(-c3cc4ncnc(Nc5ccc(OCc6cccc(F)c6)c(Cl)c5)c4s3)o2)CC1`, the inhibition was 0.78% and 2.08% in [1]; 2.29% and 3.65% in test [2]; 3.25% and 6.67% in test [3]; -1.48% and 1.67% in test [4]; -0.65% and 3.95% in [5]; 2.17% and 3.19% in [6]. Moreover, the inhibition is 1.22% and 4.53% in test [7]; 4.34% and 12.6% in test [8]; 3.93% and 13.7% in [9]; 2.82% and 10.6% in test [10]; 4.12% and 11.3% in test [11]; -3.31% and 2.8% in [12]. Besides, the inhibition in [13] is 0.3% and 2.78%; in test [14], -0.43% and 2.01%; in test [15] it was 0.76% and 4.59%; in [16], 0.58% and 7.12%; in test [17], 2.65% and 8.42%; in test [18], 9.37% and 6.21%. The inhibition in test [19] is 4.78% and 9.62%; in [20], 2.39% and 7.04%.

On to `CN1CCC(C(=O)Nc2n[nH]c3nc(-c4ccc(O)cc4)c(Br)cc23)CC1`, for which the inhibition was 3.67% and 4.52% in test [1]; 9.4% and 10.2% in test [2]; 43.4% and 51.8% in test [3]; 29.6% and 27.7% in test [4]; 66.8% and 67% in test [5]; 6.68% and 6.28% in test [6]. For the same compound, the inhibition is 33.7% and 34% in test [7]; 78.2% and 80.5% in [8]; 83.2% and 81.7% in [9]; 2.86% and -1.65% in test [12]; 20.1% and 19.3% in [13]; 0.89% and 1.06% in test [14]. Besides, the inhibition in [15] was 5.87% and 4.37%; in [16], 5.88% and 4.7%; in test [17], 16.6% and 13.9%; in test [18], 6.51% and 1.55%; in test [19] it was 12.1% and 3.95%; in test [20] it was 5.16% and 1.61%.

Regarding `OCCCNc1nccc(-c2c(-c3ccc(F)cc3)nn3cc(C(F)(F)F)ccc23)n1`, the inhibition in [1] stood at 0.7%; in [2] it was 1.47%; in test [3], 6.36%; in test [4], 1.89%; in [5], 3.86%; in test [6] it was 2.33%. In addition, the inhibition is 3.97% in [7]; 7.04% in test [8]; 18.2% in [9]; 8.01% in [10]; 31.2% in test [11]; -0.49% in test [12]. The inhibition was determined as 3.61% in test [13]; 3.13% in test [14]; 6.59% in test [15]; 14.8% in test [16]; 59.7% in test [17]; 1.24% in test [18]. For the same compound, the inhibition in [19] was determined as 7.07%; in [20] it was 1.68%.

In the case of `COc1cccc(Nc2nccc(-c3cnn4ncccc34)n2)c1`, the inhibition came out at 65.3% in test [1]; 77.4% in test [2]; 88.3% in test [3]; 81.5% in [4]; 90% in test [5]; 5.88% in [6]. Besides, the inhibition in test [7] came out at 37.6%; in test [8] it was 60.7%; in test [9], 79.5%; in test [10] it was 59.7%; in test [11] it was 79%; in test [12], 88.9%. For the same compound, the inhibition came out at 92.6% in test [13]; 56.4% in test [14]; 87.3% in test [15]; 9.47% in [16]; 46.2% in test [17]; 2.75% in test [18]. The inhibition in test [19] came out at 26.5%; in test [20], 1.68%.

Turning to `COc1ccc(Nc2ncc(-c3ccccc3)o2)cc1OC`, the inhibition in test [1] amounted to 5.65%; in test [2] it was 8.15%; in test [3], 12%; in test [4], 9%; in test [5], 10.9%; in test [6] it was 0.67%. Besides, the inhibition in test [7] came to 2.48%; in test [8], 8.4%; in test [9] it was 38.4%; in [10] it was 7.94%; in [11] it was 33%; in test [12] it was 8.4%. Besides, the inhibition was 28.6% in [13]; 3.61% in [14]; 22.6% in test [15]; 2.69% in test [16]; 8.77% in test [17]; -0.07% in test [18]. The inhibition worked out at 1.54% in test [19] and 1.12% in test [20].

As for `CCS(=O)(=O)c1ccc(OC)c(Nc2ncc(-c3cccc(F)c3)o2)c1`, the inhibition came out at 12.1% in test [1]; 4.83% in test [2]; 26% in test [3]; 0.76% in test [4]; 12.2% in [5]; 5.21% in test [6]. Moreover, the inhibition in test [7] was found to be 13.7%; in [8], 2.67%; in test [9], 5.61%; in [10] it was 2.72%; in test [11], 4.08%; in test [12], 1.26%. The inhibition in test [13] came out at 23.8%; in [14] it was 4.37%; in test [15], 30%; in [16], 7.66%; in test [17] it was 7.11%; in [18] it was 6.33%. Besides, the results for the inhibition in test [19] and in test [20] were 7.09% and 4.68%, respectively.
